Reference: PubChem BioAssay AID720504 (National Center for Advancing Translational Sciences (NCATS), 2013)
The whole screen tested about 360,000 compounds, of which about 10,000 (2.8%) were called active. About 4% were inconclusive and are not listed. Shown is part of a subset that was picked to be rich in actives. A number with no mark means an inactive call. The call rests on the fitted dose curve; in most records, active means well fitted inhibition curve with a large enough effect; inconclusive means small, poorly fitted or top-dose-only effect; inactive means flat fitted curve, though single readings scatter.

biological target: Serine/threonine-protein kinase PLK1 (Homo sapiens) (UniProt P53350); assay: qHTS for Inhibitors of PLK1-PDB (polo-like kinase 1 - polo-box domain): Primary Screen; settings: Plk1 PBD binding of FITC phosphopeptide, fluorescence polarization; further: nearly all actives have a fitted effect of over 65% in size; on max response, negative = inhibition: series mostly up to about 57 µM
On the % scale 0 is the no-effect control and ±100 the full control effect; potency means the concentration at half of the fitted maximal effect.

Serine/threonine-protein kinase PLK1 (Homo sapiens), sequence (P53350 whole entry, looked up, the tested form may be a part): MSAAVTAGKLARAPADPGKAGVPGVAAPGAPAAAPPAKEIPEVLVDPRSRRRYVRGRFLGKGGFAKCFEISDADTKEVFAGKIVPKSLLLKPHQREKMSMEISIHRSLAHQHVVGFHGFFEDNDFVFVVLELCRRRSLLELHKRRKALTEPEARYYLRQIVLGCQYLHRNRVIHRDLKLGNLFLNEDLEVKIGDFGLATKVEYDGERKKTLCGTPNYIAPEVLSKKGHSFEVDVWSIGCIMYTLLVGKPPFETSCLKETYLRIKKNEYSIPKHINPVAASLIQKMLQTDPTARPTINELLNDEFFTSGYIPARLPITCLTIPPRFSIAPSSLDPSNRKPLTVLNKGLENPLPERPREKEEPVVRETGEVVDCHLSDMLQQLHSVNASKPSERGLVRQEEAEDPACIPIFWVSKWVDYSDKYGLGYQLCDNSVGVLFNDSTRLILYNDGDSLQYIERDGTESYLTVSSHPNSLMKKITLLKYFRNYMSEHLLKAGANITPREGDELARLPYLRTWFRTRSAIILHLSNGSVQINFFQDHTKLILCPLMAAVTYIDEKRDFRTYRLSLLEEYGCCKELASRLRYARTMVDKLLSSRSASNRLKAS

| SMILES | max response, negative = inhibition | Potency |
| --- | --- | --- |
| CCc1ccc2c(c1)NC(=O)C2(C)Cc1ccc(OC(F)(F)F)cc1 (stereo not drawn) | -1.5% |  |
| COc1ccc(CNC(=O)C(C)n2nc(C)c3c(C)n(-c4ccccc4)nc3c2=O)c(OC)c1 (stereo not drawn) |  | 26.7 µM (active) |
| Cc1ccc(C(=O)NCCc2nnc(SCC(=O)Nc3cccc(C(=O)O)c3)n2C)cc1 | 1.64% |  |
| CCOC(=O)[C@]12CCCC=C1N(CCC1=CCCCC1)C(=O)[C@H](CC(=O)NCCCCc1ccccc1)C2 | -2.05% |  |
| COc1ccc(CNC(=O)CCn2cccc2)cc1 | 1.6% |  |
| O=C(NCc1ccc2c(c1)OCO2)c1cc(F)c(F)cc1Cl | -7.37% |  |
| Cc1cc(NC(=O)c2ccccc2C)no1 | -3.17% |  |
| CCCCCCN1CCN(C2CN(Cc3cn(CCCCCC)nn3)S(=O)(=O)C2)CC1 (stereo not drawn) | 6.53% |  |
| CC1=NOC(=O)/C1=C\c1ccccc1 |  | 16.8 µM (active) |
| OC[C@@H]1CN(Cc2cccs2)C[C@H](n2cnc3c(NC4CCCC4)ncnc32)O1 | -8.04% |  |
| Cc1cc(C)c2cc(C#N)c(N3CCNCC3)nc2c1 | -8.16% |  |
| COC(=O)C(NS(=O)(=O)c1ccc(F)cc1)c1ccccc1 (stereo not drawn) | -18.8% |  |
| COc1c(O)ccc2c1CN1CCc3cc4c(cc3C1C2)OCO4 (stereo not drawn) |  | 23.8 µM (active) |
| COC(=O)[C@@]1(Cc2ccc(F)cc2)[C@H]2c3cc(C(=O)N(C)C)n(CCc4c[nH]c5ccc(OC)cc45)c3C[C@H]2CN1C(=O)c1ccccc1 | -0.876% |  |
| CCCc1nc2sc3c(c2c(=O)n1NC(=O)CCCl)CCCC3 | -16.7% |  |
| CCN(Cc1ccncc1)C(=S)Nc1ccccc1C | -0.726% |  |
| O=C1CCCc2nn(-c3ccccc3)nc21 | -8.07% |  |
| Cn1ncc([N+](=O)[O-])c1C(=O)Nc1cc(Cl)ccc1Cl | -6.39% |  |
| Cc1ccccc1CN1C(=O)CSCC1(C)C(=O)Nc1c(C)cccc1C (stereo not drawn) | -3.6% |  |
| Cc1ccc(SCC(=O)N2CCN(c3ccc(F)cc3)CC2)cc1 | 4.7% |  |
| CN1CCn2cnc(C(=O)NCC(=O)OC(C)(C)C)c2C1=O | -1.56% |  |
| O=C1CCC(C(=O)OCC(=O)Nc2ccc(OC(F)F)cc2)=NN1 | -4.05% |  |

| SMILES | max response, negative = inhibition | Potency |
| --- | --- | --- |
| O=c1[nH]c2ccccc2s1 | -9.39% |  |
| CC(=O)c1ccc(Nc2nc(C(N)c3ccccc3Cl)cs2)cc1 (stereo not drawn) | -10.4% |  |
| CN(C)S(=O)(=O)c1cccc(-c2nn(-c3ccccc3)cc2/C=C2\SC(=S)N(CC(=O)O)C2=O)c1 |  | 26.7 µM (active) |
| COc1cccc(-c2cc3nc(NCc4ccccc4OC)n(C)c(=O)c3s2)c1 | 3.07% |  |
| COc1ccc(C2CC(c3ccc([N+](=O)[O-])cc3)=NN2C(C)=O)cc1 (stereo not drawn) | -7.83% |  |
| COc1ccc(C(O)c2nc(-c3ccc4c(c3)OCO4)cs2)cc1 (stereo not drawn) | 6.53% |  |
| O=C(Nc1ccc2c(c1)OCCO2)C(C1CC1)N1CCC(Cc2ccccc2)CC1 (stereo not drawn) | 1.88% |  |
| Cc1ccc(OCc2nc(C#N)c(N3CCCC3)o2)cc1 |  | 5.32 µM (active) |
| CC1(C(=O)NCc2ccc3c(c2)OCO3)CCN1C(=O)Cc1cccc2ccccc12 (stereo not drawn) | -5.76% |  |
| S=C(c1ccc(-c2ccccc2)o1)N1CCCCC1 |  | 9.47 µM (active) |
| CCOc1ccc(N2CC(C(=O)NCc3ccccn3)CC2=O)cc1 (stereo not drawn) | 6.65% |  |
| CCOc1ccc(NC(=O)c2cc(C)nc3ccccc23)cc1 | -0.67% |  |
| CN(Cc1ccccc1)C(=O)CCNC(=O)Cn1cnc2ccccc2c1=O | -6.79% |  |
| CCOC(=O)C1(CCOC)CCN(Cc2ccc(C(=O)OC)cc2)CC1 | -4.26% |  |
| Nc1cc(N)nc(SCC(=O)Nc2cccc(S(=O)(=O)N3CCCCC3)c2)n1 | -3.4% |  |
| Nc1ncnc2c1ncn2[C@@H]1O[C@H](CNC(=O)[C@H](N)Cc2cccnc2)[C@@H](O)[C@H]1O | -2.93% |  |
| CN1C[C@@H](CO)O[C@@H](n2cnc3c(N4CCN(CCO)CC4)ncnc32)C1 | 2.3% |  |
| Nc1ccc(-c2nnc(-c3ccc(-c4ccccc4)cc3)o2)cc1 |  | 13.4 µM (active) |
| OC[C@@H]1CN(Cc2ccc(-c3ccccc3)cc2)C[C@H](n2cnc3c(NC4CCCC4)ncnc32)O1 | 4% |  |
| CN(C)CCCn1c(=O)n(Cc2ccccc2)c(=O)c2c3c(sc21)CCCCC3 | -1.79% |  |
| Cc1cc(Cl)ccc1-c1nc(NCCN(C)C)nc2ccsc12 | -8.63% |  |
| CNC(=S)Nc1ccc([N+](=O)[O-])cc1 | -17.5% |  |

| SMILES | max response, negative = inhibition | Potency |
| --- | --- | --- |
| CCOc1ccc(-n2c(SCC(N)=O)nnc2-c2ccco2)cc1 |  | 15 µM (active) |
| CS(=O)(=O)N1CCCCC1c1cc(C(=O)NCc2ccccc2)no1 (stereo not drawn) | -4.51% |  |
| O=C(Nc1ccc(Cl)cc1)c1csc([C@@H]2O[C@H](CO)[C@H](O)[C@H](O)[C@H]2O)n1 | 2.4% |  |
| Cc1ccc(-c2ccc(CN3C(C)C(=O)N(Cc4cn(CCC5OCCCO5)nn4)CCS3(=O)=O)cc2)cc1 (stereo not drawn) | -2.81% |  |
| COC(=O)c1ccc2nc(-c3cccc(Br)c3)c(Cc3ccccc3C(F)(F)F)n2c1 | -0.95% |  |
| O=C(Nc1ccc(N2CCOCC2)cc1)c1cccc2c(-c3ccc(F)c(F)c3)coc12 | -15% |  |
| CCOC(=O)COc1nc(C)cc(C(F)(F)F)c1C#N | -6.94% |  |
| CN(Cc1cn(Cc2ccc(C(F)(F)F)cc2)nn1)C1CN(Cc2cn(Cc3ccc(C(F)(F)F)cc3)nn2)S(=O)(=O)C1 (stereo not drawn) | -2.76% |  |
| CCC(=O)N1CCCC1(C)C(=O)Nc1ccc2c(c1)CCN2C(C)=O (stereo not drawn) | -12.6% |  |
| Cc1cccc(C(=O)NC2CCN(CC(=O)Nc3cccc(Cl)c3)CC2)c1 | -8.54% |  |
| CC(C)c1ccc(-c2nn[nH]n2)cc1 | -8.56% |  |
| COc1c(C)cc(C(O)c2ncc(-c3cccc(C(F)(F)F)c3)[nH]2)cc1C (stereo not drawn) | -6.75% |  |
| Cc1ccc(S(=O)(=O)N2CCCCC2)cc1NC(=O)CCNC(=O)c1ccccc1Cl | -0.377% |  |
| O=C(Nc1ccc(S(=O)(=O)Nc2ncccn2)cc1)C12CC3CC(CC(C3)C1)C2 | -7.71% |  |
| CSc1ncccc1C(=O)N1CCCC(Nc2ccc(F)c(F)c2)C1 (stereo not drawn) | -2.74% |  |
| O=C(Cn1ncc(N2CCCC2)c(Br)c1=O)c1ccc(Cl)cc1 | -7.29% |  |
| CC(=O)N1c2ccc(S(=O)(=O)NCCC(=O)N(C)C3CCCCC3)cc2CC1C (stereo not drawn) |  | 2.99 µM (active) |
| CCN(CCN(C)C)C(=O)c1ccc2nc(C)c(N(C)C(=O)CCc3ccccc3)n2c1 | 2.39% |  |
| Cc1cn(C2OC[C@@H](O)[C@@H]2CO)c(=O)[nH]c1=O (stereo partly drawn) | -5.18% |  |
| Cc1cc(C(=O)OCC(=O)Nc2nccs2)c2ccccc2n1 |  | 3.36 µM (active) |
| CC1(C(=O)NCc2ccc(F)c(F)c2)Cc2c(-c3ccc4c(c3)OCO4)ccnc2O1 (stereo not drawn) | 5.1% |  |
| Cc1ccc(S(=O)(=O)N2CC[C@H]3[C@@H](C2)C(=O)C[C@@H](c2ccccc2)N3S(=O)(=O)c2ccc(C)cc2)cc1 | -5.58% |  |

| SMILES | max response, negative = inhibition | Potency |
| --- | --- | --- |
| CCOC(=O)[C@]12CCC=C1N(Cc1ccco1)C(=O)[C@H](CC(=O)NCc1cccc(C(F)(F)F)c1)C2 | -26% |  |
| COc1ccc(C2=NN(C(=O)CCC(=O)O)C(c3cccs3)C2)cc1OC (stereo not drawn) | -7.47% |  |
| Cc1cc2nc(-c3ccc(Cl)cc3)c(Cc3cccc(F)c3)n2c(C)c1Br | -18.5% |  |
| O=C(CN1C(=O)/C(=C\c2ccccc2F)SC1=S)Nc1nc2ccccc2s1 | -28.6% |  |
| CCOC(=O)C1=CC[C@@H](c2ccccc2)N(S(=O)(=O)c2ccc(C)cc2)[C@H]1c1ccc(CC)cc1 | -1.73% |  |
| COc1cccc(CN(C)C(=O)CC23CC4CC(CC(C4)C2)C3)c1OC |  | 29.9 µM (active) |
| COC(=O)c1nc(NC(=O)c2ccc(C(C)(C)C)cc2)n[nH]1 |  | 3.77 µM (active) |
| CCN1CCCC1CNC(=O)c1ccc2c(c1)NC(=O)/C(=C\c1ccccc1F)S2 (stereo not drawn) | 0.0941% |  |
| CCc1ccc(C2C(C#N)=C(N)N(N3CCOCC3)C3=C2C(=O)CC(C)(C)C3)s1 (stereo not drawn) |  | 26.7 µM (active) |
| CCOC(=O)c1c(N)sc(C(C)=O)c1C |  | 21.2 µM (active) |
| COc1cc(/C=N\Nc2nc(-c3cccs3)c(NC(C)=O)s2)ccc1O |  | 26.7 µM (active) |
| CN=C1SC(CC(=O)Nc2ccc(C(=O)O)cc2)C(=O)N1C (stereo not drawn) | -12.2% |  |
| Nc1[nH]c(C(=O)c2ccccc2)c(-c2ccncc2)c1C(=O)NCc1cccc2ccccc12 | -5.24% |  |
| COC(=O)c1ccc2nc(-c3ccc(OC)c(OC)c3)c(Cc3ccccc3)n2c1 | -13.8% |  |
| COCCNc1ncnc2c1ncn2[C@H]1CN(CCN2CCOCC2)C[C@@H](CO)O1 | -5.67% |  |
| C[C@H]1CN([C@@H](C)CO)C(=O)c2cc(C3=CCCCC3)cnc2O[C@@H]1CN(C)C(=O)Cc1ccccc1 | -26.3% |  |
| C[C@H]1CN([C@@H](C)CO)C(=O)CCCn2cc(nn2)CO[C@@H]1CN(C)S(=O)(=O)c1cccs1 | -15.8% |  |
| Cc1cc(/C=C2/C(=N)N3C(=NC2=O)SN=C3S(C)(=O)=O)c(C)n1-c1ccccc1 |  | 26.7 µM (active) |
| Cc1ccccc1NC(=O)c1cc(S(=O)(=O)Nc2cccc(C(=O)O)c2)ccc1Cl | 4.03% |  |
| CCOC(=O)CNc1nc(Cl)nc(Nc2ccc(OC)cc2OC)n1 | 0.534% |  |
| CC(C)C[C@@H]1COc2cc(N3CCC[C@@H]3CO)ccc2S(=O)(=O)N1 | 2.66% |  |
| COc1ccc(NC(=O)Nc2ccc3c(c2)C(=O)N([C@H](C)CO)C[C@H](C)[C@@H](CN(C)C(=O)Nc2ccc4c(c2)OCO4)O3)cc1 |  | 23.8 µM (active) |
